This note sets out measurements from PubChem BioAssay.

In assay [1] the target is 6-phosphogluconate dehydrogenase, decarboxylating (Homo sapiens) (UniProt P52209). The assay can be described thus: 6PGD enzyme inhibitors, primary screen, biochemical, human, recombinant enzyme, NADPH absorbance (AID 1159550). The conditions noted are these: recombinant 6PGD, NADPH absorbance 341 nm; at 10 µM; stronger effect = higher value.
A short description of assay [2]: differential killing of epithelial or mesenchymal cells, primary screen, imaging, PC-3E GFP, TEM4-18 mCherry, co-culture (AID 1345086;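 active = compounds killing one labelled cell type while sparing the other, by normalised counts and ratio limits, not self-fluorescent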;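 for all read-outs here: cells exposed to compound for 72 h before imaging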;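 for red/green cell ratio (normalised): normalised mesenchymal count divided by normalised epithelial count so high means epithelial killing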). The conditions noted are these: imaging cell counts, at 1 µM; for red/green cell ratio (normalised): actives lie on both sides, counts scaled to control wells, 1 = unselective.
The target in assay [3] is Mitogen-activated protein kinase 7 (Homo sapiens) (UniProt Q13164). Kind of assay: ERK5 transactivation activators in reporter cells, primary screen, cell-based, HTS (AID 1508626;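 active = luciferase signal above three times the same-plate solvent-only control wells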;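 note: luciferase driven by Gal4-ERK5 fusion binding five Gal4 sites before minimal TATA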). The conditions noted are these: HeLa Gal4-ERK5 transactivation, 18 h, at 5 µM, stronger effect = higher value.
Mitogen-activated protein kinase 7 (Homo sapiens), sequence (Q13164 whole entry, looked up, the tested form may be a part): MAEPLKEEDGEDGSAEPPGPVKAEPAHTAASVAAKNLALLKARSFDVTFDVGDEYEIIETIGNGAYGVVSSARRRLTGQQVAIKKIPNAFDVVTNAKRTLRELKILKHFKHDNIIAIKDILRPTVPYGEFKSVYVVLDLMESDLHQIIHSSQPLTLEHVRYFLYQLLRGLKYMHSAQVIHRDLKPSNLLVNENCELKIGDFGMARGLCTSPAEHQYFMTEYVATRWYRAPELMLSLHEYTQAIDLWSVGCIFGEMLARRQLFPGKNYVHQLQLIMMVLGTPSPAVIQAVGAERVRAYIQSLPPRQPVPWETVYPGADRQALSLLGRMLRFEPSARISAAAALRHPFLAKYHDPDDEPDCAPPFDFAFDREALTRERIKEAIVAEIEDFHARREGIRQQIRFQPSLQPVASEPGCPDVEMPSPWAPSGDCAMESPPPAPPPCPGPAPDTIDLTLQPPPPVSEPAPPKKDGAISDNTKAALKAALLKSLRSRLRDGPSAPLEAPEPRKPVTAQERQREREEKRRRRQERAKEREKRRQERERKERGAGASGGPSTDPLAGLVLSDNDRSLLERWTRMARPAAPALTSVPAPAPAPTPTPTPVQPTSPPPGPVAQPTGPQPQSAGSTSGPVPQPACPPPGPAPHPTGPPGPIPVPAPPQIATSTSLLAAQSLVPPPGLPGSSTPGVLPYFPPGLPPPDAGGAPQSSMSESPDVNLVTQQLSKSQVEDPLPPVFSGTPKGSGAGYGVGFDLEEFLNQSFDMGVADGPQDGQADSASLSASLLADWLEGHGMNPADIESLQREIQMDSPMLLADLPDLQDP
Setting [4] is: measured here: epithelial PC-3E GFP cell survival.
Setting [5] is: measured here: mesenchymal TEM4-18 mCherry cell survival.

Several values for one entry are separate records, joined by “and”; a condition that tells them apart may be missing. Equal entries are not always repeated. Activity calls are given as the source filed them.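 Rule for the calls, unless noted: active = at least 20% inhibition of 6-phosphogluconate dehydrogenase activity; inactive = the rest.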

6-phosphogluconate dehydrogenase, decarboxylating (Homo sapiens), sequence (P52209 whole entry, looked up): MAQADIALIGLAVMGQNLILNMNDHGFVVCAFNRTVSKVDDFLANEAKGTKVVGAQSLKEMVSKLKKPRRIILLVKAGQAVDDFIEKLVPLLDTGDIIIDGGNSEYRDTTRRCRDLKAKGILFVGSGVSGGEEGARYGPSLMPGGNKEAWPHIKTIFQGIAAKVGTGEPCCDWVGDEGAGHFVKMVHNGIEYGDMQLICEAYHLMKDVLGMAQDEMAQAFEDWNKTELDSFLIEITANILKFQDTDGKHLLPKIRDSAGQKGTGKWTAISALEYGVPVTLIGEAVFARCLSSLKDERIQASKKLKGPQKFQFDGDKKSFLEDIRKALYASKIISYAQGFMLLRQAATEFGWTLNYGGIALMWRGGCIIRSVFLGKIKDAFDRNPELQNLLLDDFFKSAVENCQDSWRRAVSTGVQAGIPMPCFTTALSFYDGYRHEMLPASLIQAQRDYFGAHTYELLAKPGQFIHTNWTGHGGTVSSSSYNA

Regarding `O=c1c(O)c(-c2ccccc2)oc2cc(O)ccc12`, the inhibition in assay [1] is -10.2% (inactive). Besides, in assay [2], the red/green cell ratio (normalised) was 0.89 (inactive). Further, the normalised cell number in assay [2] (setting [4]) is 0.98; in assay [2] (setting [5]) it was 0.88. For the same molecule, the luciferase signal in assay [3] was 264 AU (inactive).

With `CC(CCC(=O)O)[C@H]1CCC2C3CC[C@@H]4CC(=O)CC[C@]4(C)C3C=C[C@@]21C` (stereo not given in full), the inhibition in assay [1] was 12.1% (inactive). Further, in assay [2], the red/green cell ratio (normalised) is 0.9 (inactive). For the same molecule, the normalised cell number in assay [2] (setting [4]) came out at 1; in assay [2] (setting [5]), 0.9. For the same molecule, the luciferase signal in assay [3] is 28 AU (inactive).

Consider `CC1=CC2C(CC1=O)C(C)=CCC2C(C)C` (stereo not given), for which, in assay [1], the inhibition is 2.64% (inactive). Also, the red/green cell ratio (normalised) in assay [2] is 1.21 (inactive). Moreover, the normalised cell number in assay [2] (setting [4]) came out at 1.06; in assay [2] (setting [5]) it was 1.28. The luciferase signal in assay [3] is 24 AU (inactive).

`C=CC(C)(O)CC/C=C(\C)CCC=C(C)C` (stereo not given): the inhibition in assay [1] was -3.52% (inactive). The red/green cell ratio (normalised) in assay [2] is 1.02 (inactive). Moreover, the normalised cell number in assay [2] (setting [4]) turned out to be 0.95; in assay [2] (setting [5]), 0.98. Moreover, the luciferase signal in assay [3] is 68 AU (inactive).

On to `COc1cc2c(cc1OC)C1(O)C(=O)c3ccc(O)c(C(=O)O)c3OC1CO2` (stereo not given), for which the inhibition in assay [1] is 11.5% (inactive). In addition, the red/green cell ratio (normalised) in assay [2] is 1 (inactive). For the same molecule, the normalised cell number in assay [2] (setting [4]) and in assay [2] (setting [5]) was 1.11 each time. In assay [3], the luciferase signal was 16 AU (inactive).

In the case of `CC(C(=O)O)[C@H]1CCC2C3CC=C4C[C@@H](O)CC[C@]4(C)C3CC[C@@]21C` (stereo not given in full), the inhibition in assay [1] was 8.3% (inactive). Besides, the red/green cell ratio (normalised) in assay [2] is 0.91 (inactive). For the same molecule, the normalised cell number in assay [2] (setting [4]) worked out at 1.12; in assay [2] (setting [5]) it was 1.02. In addition, the luciferase signal in assay [3] was 44 AU (inactive).

As to `CC12CCC3C(CC3(C)C)C(C)(CCC1=O)O2` (stereo not given), in assay [1], the inhibition was 11.8% (inactive). Moreover, the red/green cell ratio (normalised) in assay [2] is 1.12 (inactive). Also, the figures for the normalised cell number in assay [2] (setting [4]) and in assay [2] (setting [5]) were 0.97 and 1.09, respectively. Further, the luciferase signal in assay [3] was 60 AU (inactive).

For the molecule `COc1ccc2c(c1)OC1(O)COc3cc(OC)c(OC)cc3C1=C2` (stereo not given), in assay [1], the inhibition was -7.74% (inactive). Further, the red/green cell ratio (normalised) in assay [2] was 1.07 (inactive). The normalised cell number was determined as 1.01 in assay [2] (setting [4]) and 1.09 in assay [2] (setting [5]). Further, in assay [3], the luciferase signal was 108 AU (inactive).

Take `COc1ccc2c(c1)OCC(Cc1ccc(OC)c(O)c1)C2=O` (stereo not given): the inhibition in assay [1] was 13.3% (inactive). Further, the red/green cell ratio (normalised) in assay [2] is 0.88 (inactive). Also, the normalised cell number in assay [2] (setting [4]) was 0.74; in assay [2] (setting [5]), 0.65. Besides, in assay [3], the luciferase signal is 52 AU (inactive).

On to `CC1(C)CC23C(=O)CCC(O)C2(C)CCC13` (stereo not given), for which the inhibition in assay [1] was -0.3% (inactive). Besides, in assay [2], the red/green cell ratio (normalised) is 1 (inactive). Also, the normalised cell number in assay [2] (setting [4]) and in assay [2] (setting [5]) was 1.11 throughout. Also, the luciferase signal in assay [3] was 72 AU (inactive).

With `CC(=O)O[C@@H]1CC2C(C)(C)[C@H](O)CC[C@]2(C)C2CC[C@@]3(C)[C@H](c4ccoc4)OC(=O)C4OC43[C@@]21C` (stereo not given in full), the inhibition in assay [1] was -1.03% (inactive) and -1.39% (inactive). For the same molecule, in assay [2], the red/green cell ratio (normalised) was 1.03 (inactive). For the same molecule, the normalised cell number in assay [2] (setting [4]) amounted to 1.03; in assay [2] (setting [5]), 1.06. Also, the luciferase signal in assay [3] was 36 AU (inactive).

Turning to `COc1cc(-c2coc3cc(OC)c(OC)c(OC)c3c2=O)cc(OC)c1OC`, in assay [1], the inhibition is 12.5% (inactive). For the same molecule, the red/green cell ratio (normalised) in assay [2] is 1.13 (inactive). Moreover, the normalised cell number in assay [2] (setting [4]) was determined as 0.98; in assay [2] (setting [5]), 1.1. For the same molecule, the luciferase signal in assay [3] is 100 AU (inactive).

For `C#CCCCCCCCCCCCC(O)CC(O)COC(C)=O` (stereo not given), in assay [1], the inhibition was 8.03% (inactive). Besides, the red/green cell ratio (normalised) in assay [2] was 0.83 (inactive). Further, the normalised cell number in assay [2] (setting [4]) turned out to be 1.1; in assay [2] (setting [5]) it was 0.91. The luciferase signal in assay [3] was 60 AU (inactive).

`C=CC1=C(C)/C(=C/c2[nH]c(Cc3[nH]c(/C=C4\NC(=O)C(C)=C4C=C)c(C)c3CCC(=O)O)c(CCC(=O)O)c2C)NC1=O`: in assay [1], the inhibition is 2.22% (inactive). In addition, the red/green cell ratio (normalised) in assay [2] was 0.85 (inactive). In addition, the normalised cell number in assay [2] (setting [4]) was determined as 1.14; in assay [2] (setting [5]), 0.97. Further, the luciferase signal in assay [3] is 60 AU (inactive).

Regarding `CCCCCC(=O)Cc1cc(O)cc(O)c1C(=O)Oc1cc(CC(=O)CCCCC)c(C(=O)O)c(OC)c1`, the inhibition in assay [1] is 6.8% (inactive). In assay [2], the red/green cell ratio (normalised) was 1.08 (inactive). The figures for the normalised cell number in assay [2] (setting [4]) and in assay [2] (setting [5]) were 0.95 and 1.03, respectively. Further, the luciferase signal in assay [3] is 160 AU (inactive).

`CCNC(=O)CC[C@H](N)C(=O)O`: in assay [1], the inhibition was 3.3% (inactive). Besides, in assay [2], the red/green cell ratio (normalised) was 0.97 (inactive). Moreover, the normalised cell number stood at 1.09 in assay [2] (setting [4]) and 1.06 in assay [2] (setting [5]). For the same molecule, in assay [3], the luciferase signal is 164 AU (inactive).

Turning to `O=C(O)c1cccc(O)c1O`, the inhibition in assay [1] was 4.23% (inactive). For the same molecule, in assay [2], the red/green cell ratio (normalised) is 0.96 (inactive). The normalised cell number in assay [2] (setting [4]) is 1.23; in assay [2] (setting [5]), 1.19. Also, the luciferase signal in assay [3] was 20 AU (inactive).

On to `O=c1c(-c2ccccc2)coc2cc(O)cc(O)c12`, for which the inhibition in assay [1] was -1.41% (inactive). The red/green cell ratio (normalised) in assay [2] was 0.93 (inactive). The normalised cell number in assay [2] (setting [4]) turned out to be 1.2; in assay [2] (setting [5]), 1.12. For the same molecule, the luciferase signal in assay [3] is 40 AU (inactive).

Consider `C=CCSCC=C`, for which the inhibition in assay [1] is -1.41% (inactive). The red/green cell ratio (normalised) in assay [2] is 1.04 (inactive). The results for the normalised cell number in assay [2] (setting [4]) and in assay [2] (setting [5]) were 1.02 and 1.06, respectively. For the same molecule, the luciferase signal in assay [3] was 20 AU (inactive).

Turning to `O=c1c(O)c(-c2ccccc2)oc2ccccc12`, the inhibition in assay [1] was 1.99% (inactive). The red/green cell ratio (normalised) in assay [2] is 0.97 (inactive). Further, the normalised cell number in assay [2] (setting [4]) worked out at 1.03; in assay [2] (setting [5]), 1. In addition, the luciferase signal in assay [3] is 24 AU (inactive).

Consider `C=C[C@@](C)(O)CCC1C(=C)C[C@H](O)C2C(C)(C)CCCC12C` (stereo not given in full), for which the inhibition in assay [1] is 15.2% (inactive). The red/green cell ratio (normalised) in assay [2] is 0.87 (inactive). Moreover, the results for the normalised cell number in assay [2] (setting [4]) and in assay [2] (setting [5]) were 1.07 and 0.93, respectively. For the same molecule, the luciferase signal in assay [3] is 64 AU (inactive).

As for `COC(=O)[C@@]1(C)CCC[C@]2(C)c3ccc(O)c(C(C)C)c3CCC12` (stereo not given in full), in assay [1], the inhibition is -0.875% (inactive). Further, the red/green cell ratio (normalised) in assay [2] is 1.1 (inactive). The figures for the normalised cell number in assay [2] (setting [4]) and in assay [2] (setting [5]) were 0.97 and 1.07, respectively. Besides, the luciferase signal in assay [3] is 52 AU (inactive).

For `O=C(/C=C/c1ccccc1)c1ccc(O)cc1`, the inhibition in assay [1] is 1.18% (inactive). Moreover, the red/green cell ratio (normalised) in assay [2] was 1.04 (inactive). Besides, the normalised cell number in assay [2] (setting [4]) amounted to 0.75; in assay [2] (setting [5]) it was 0.79. Moreover, in assay [3], the luciferase signal is 28 AU (inactive).

Consider `COc1c(CC(=O)c2cc3c(cc2O)OC(C)(C)C(O)C3)ccc2c1C=CC(C)(C)O2` (stereo not given), for which, in assay [1], the inhibition is 5.33% (inactive). In assay [2], the red/green cell ratio (normalised) was 0.66 (inactive). The normalised cell number in assay [2] (setting [4]) was 1.48; in assay [2] (setting [5]) it was 0.97. The luciferase signal in assay [3] was 40 AU (inactive).

Take `COC(=O)c1c(C)c2c(c(C)c1O)OC(=O)c1c(C)c(Cl)c(O)c(Cl)c1O2`: the inhibition in assay [1] is 11.2% (inactive). In addition, in assay [2], the red/green cell ratio (normalised) is 0.9 (inactive). Also, the normalised cell number was 1.03 in assay [2] (setting [4]) and 0.93 in assay [2] (setting [5]). In addition, the luciferase signal in assay [3] is 128 AU (inactive).

As to `Cc1cc(O)c(C)c(O)c1C(=O)O`, the inhibition in assay [1] was -9.88% (inactive). In assay [2], the red/green cell ratio (normalised) was 0.88 (inactive). Moreover, the normalised cell number in assay [2] (setting [4]) is 1.09; in assay [2] (setting [5]), 0.97. Also, in assay [3], the luciferase signal is 72 AU (inactive).

As for `O=C(O[C@@H]1Cc2c(O)cc(O)cc2O[C@@H]1c1ccc(O)c(O)c1)c1cc(O)c(O)c(O)c1`, the inhibition in assay [1] is 5.78% (inactive). Further, the red/green cell ratio (normalised) in assay [2] was 0.99 (inactive). The normalised cell number in assay [2] (setting [4]) came out at 0.85; in assay [2] (setting [5]), 0.83. The luciferase signal in assay [3] is 52 AU (inactive).
